What was measured:
Experiment in all cases: PBM; 200 nM protein, PBS
Conditions in all cases: dsDNA, one strand shown
VENTX = target: T1, VENTX (Homo sapiens, UniProt O95231 78-163, R121Q)
T1 sequence: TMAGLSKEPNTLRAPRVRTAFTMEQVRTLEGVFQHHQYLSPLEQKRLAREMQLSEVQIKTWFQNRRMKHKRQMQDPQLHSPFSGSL

HOXA4 [1] = target: HOXA4 (Homo sapiens, UniProt Q00056 201-287, W262R)
HOXA7 [2] = target: HOXA7 (Homo sapiens, UniProt P31268 116-202)
ALX4 [3] = target: ALX4 (Homo sapiens, UniProt Q9H161 200-286)
PRRX1 [4] = target: PRRX1 (Homo sapiens, UniProt P54821 80-166, F113S)
Sequence of PRRX1 (Homo sapiens, UniProt P54821 80-166, F113S) (P54821 80-166 F113S): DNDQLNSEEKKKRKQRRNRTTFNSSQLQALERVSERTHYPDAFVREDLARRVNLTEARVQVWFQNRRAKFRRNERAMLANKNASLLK

HOXB6 [5] = target: HOXB6 (Homo sapiens, UniProt P17509 132-218, K202E)
Sequence of HOXB6 (Homo sapiens, UniProt P17509 132-218, K202E) (P17509 132-218 K202E): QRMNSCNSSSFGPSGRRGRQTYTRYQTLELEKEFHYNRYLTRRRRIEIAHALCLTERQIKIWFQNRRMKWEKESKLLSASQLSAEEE

ALX4 [6] = target: ALX4 (Homo sapiens, UniProt Q9H161 200-286, Q225E)
Sequence of ALX4 (Homo sapiens, UniProt Q9H161 200-286, Q225E) (Q9H161 200-286 Q225E): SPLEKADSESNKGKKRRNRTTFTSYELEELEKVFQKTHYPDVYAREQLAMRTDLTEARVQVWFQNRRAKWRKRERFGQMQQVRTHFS

HOXA2 = HOXA2 (Homo sapiens, UniProt O43364 129-215, R185T)
Sequence of HOXA2 (O43364 129-215 R185T): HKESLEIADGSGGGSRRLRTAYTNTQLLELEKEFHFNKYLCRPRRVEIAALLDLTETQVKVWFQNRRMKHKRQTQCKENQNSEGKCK

ALX1 [7] = target: ALX1 (Homo sapiens, UniProt Q15699 118-204, L144V)
Sequence of ALX1 (Homo sapiens, UniProt Q15699 118-204, L144V) (Q15699 118-204 L144V): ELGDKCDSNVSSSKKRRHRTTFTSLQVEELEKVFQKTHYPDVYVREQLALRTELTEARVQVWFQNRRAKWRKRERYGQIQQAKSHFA

ALX1 [8] = target: ALX1 (Homo sapiens, UniProt Q15699 118-204, L144R)
Sequence of ALX1 (Homo sapiens, UniProt Q15699 118-204, L144R) (Q15699 118-204 L144R): as the sequence (Q15699 118-204 L144V) above, with V27R counted along it

HOXA4 [9] = target: HOXA4 (Homo sapiens, UniProt Q00056 201-287)
Sequence of HOXA4 (Homo sapiens, UniProt Q00056 201-287) (Q00056 201-287): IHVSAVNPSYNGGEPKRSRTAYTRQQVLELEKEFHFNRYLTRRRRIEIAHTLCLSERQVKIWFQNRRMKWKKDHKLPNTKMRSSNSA

MSX2 = MSX2 (Homo sapiens, UniProt P35548 130-214)
Sequence of MSX2 (P35548 130-214): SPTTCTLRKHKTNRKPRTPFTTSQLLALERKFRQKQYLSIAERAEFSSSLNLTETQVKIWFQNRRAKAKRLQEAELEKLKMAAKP

HOXA7 [10] = target: HOXA7 (Homo sapiens, UniProt P31268 116-202, W177C)
Sequence of HOXA7 (Homo sapiens, UniProt P31268 116-202, W177C) (P31268 116-202 W177C): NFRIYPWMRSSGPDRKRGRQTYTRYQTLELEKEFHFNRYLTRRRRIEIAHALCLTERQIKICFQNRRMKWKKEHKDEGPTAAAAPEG

ALX1 [11] = target: ALX1 (Homo sapiens, UniProt Q15699 118-204)
Sequence of ALX1 (Homo sapiens, UniProt Q15699 118-204) (Q15699 118-204): as the sequence (Q15699 118-204 L144V) above, with V27L counted along it

HOXA4 [12] = target: HOXA4 (Homo sapiens, UniProt Q00056 201-287, W262F)
Sequence of HOXA4 (Homo sapiens, UniProt Q00056 201-287, W262F) (Q00056 201-287 W262F): as the sequence (Q00056 201-287) above, with W62F counted along it

PRRX1 [13] = target: PRRX1 (Homo sapiens, UniProt P54821 80-166)
Sequence of PRRX1 (Homo sapiens, UniProt P54821 80-166) (P54821 80-166): as the sequence (P54821 80-166 F113S) above, with S34F counted along it

HOXB6 [14] = target: HOXB6 (Homo sapiens, UniProt P17509 132-218)
Sequence of HOXB6 (Homo sapiens, UniProt P17509 132-218) (P17509 132-218): as the sequence (P17509 132-218 K202E) above, with E71K counted along it

VAX1 [15] = target: VAX1 (Homo sapiens, UniProt Q5SQQ9 86-172, T142I)
Sequence of VAX1 (Homo sapiens, UniProt Q5SQQ9 86-172, T142I) (Q5SQQ9 86-172 T142I): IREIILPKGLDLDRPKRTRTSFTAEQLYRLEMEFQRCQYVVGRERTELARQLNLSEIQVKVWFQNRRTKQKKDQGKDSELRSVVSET

VAX1 [16] = target: VAX1 (Homo sapiens, UniProt Q5SQQ9 86-172, K157R)
Sequence of VAX1 (Homo sapiens, UniProt Q5SQQ9 86-172, K157R) (Q5SQQ9 86-172 K157R): as the sequence (Q5SQQ9 86-172 T142I) above, with I57T, K72R counted along it

Sequence of HOXA7 (Homo sapiens, UniProt P31268 116-202) (P31268 116-202): as the sequence (P31268 116-202 W177C) above, with C62W counted along it
Sequence of ALX4 (Homo sapiens, UniProt Q9H161 200-286) (Q9H161 200-286): as the sequence (Q9H161 200-286 Q225E) above, with E26Q counted along it
Sequence of HOXA4 (Homo sapiens, UniProt Q00056 201-287, W262R) (Q00056 201-287 W262R): as the sequence (Q00056 201-287) above, with W62R counted along it

Sequence | binding signal (VENTX) | binding signal (HOXA4 [1]) | binding signal (HOXA7 [2]) | binding signal (ALX4 [3]) | binding signal (PRRX1 [4]) | binding signal (HOXB6 [5]) | binding signal (ALX4 [6]) | binding signal (HOXA2) | binding signal (ALX1 [7]) | binding signal (ALX1 [8]) | binding signal (HOXA4 [9]) | binding signal (MSX2) | binding signal (HOXA7 [10]) | binding signal (ALX1 [11]) | binding signal (HOXA4 [12]) | binding signal (PRRX1 [13]) | binding signal (HOXB6 [14]) | binding signal (VAX1 [15]) | binding signal (VAX1 [16])
CAATTATC | 11.7 upbm affinity estimate (log intensity, higher = more binding, comparable within an allelic series) | 10.5 upbm affinity estimate (log intensity, higher = more binding, comparable within an allelic series) | 11.2 upbm affinity estimate (log intensity, higher = more binding, comparable within an allelic series) | 13.8 upbm affinity estimate (log intensity, higher = more binding, comparable within an allelic series) | 11.3 upbm affinity estimate (log intensity, higher = more binding, comparable within an allelic series) | 9.98 upbm affinity estimate (log intensity, higher = more binding, comparable within an allelic series) | 13.2 upbm affinity estimate (log intensity, higher = more binding, comparable within an allelic series) | 12.4 upbm affinity estimate (log intensity, higher = more binding, comparable within an allelic series) | 11.7 upbm affinity estimate (log intensity, higher = more binding, comparable within an allelic series) | 11.4 upbm affinity estimate (log intensity, higher = more binding, comparable within an allelic series) | 13.6 upbm affinity estimate (log intensity, higher = more binding, comparable within an allelic series) | 13.9 upbm affinity estimate (log intensity, higher = more binding, comparable within an allelic series) | 8.91 upbm affinity estimate (log intensity, higher = more binding, comparable within an allelic series) | 12.3 upbm affinity estimate (log intensity, higher = more binding, comparable within an allelic series) | 11.2 upbm affinity estimate (log intensity, higher = more binding, comparable within an allelic series) | 13.4 upbm affinity estimate (log intensity, higher = more binding, comparable within an allelic series) | 11.6 upbm affinity estimate (log intensity, higher = more binding, comparable within an allelic series) |  | 
CAATTAAA | 11.7 upbm affinity estimate (log intensity, higher = more binding, comparable within an allelic series) | 10.5 upbm affinity estimate (log intensity, higher = more binding, comparable within an allelic series) | 11.8 upbm affinity estimate (log intensity, higher = more binding, comparable within an allelic series) | 14 upbm affinity estimate (log intensity, higher = more binding, comparable within an allelic series) | 11.2 upbm affinity estimate (log intensity, higher = more binding, comparable within an allelic series) | 10 upbm affinity estimate (log intensity, higher = more binding, comparable within an allelic series) | 13.5 upbm affinity estimate (log intensity, higher = more binding, comparable within an allelic series) | 12.6 upbm affinity estimate (log intensity, higher = more binding, comparable within an allelic series) | 11.7 upbm affinity estimate (log intensity, higher = more binding, comparable within an allelic series) | 11.5 upbm affinity estimate (log intensity, higher = more binding, comparable within an allelic series) | 13.6 upbm affinity estimate (log intensity, higher = more binding, comparable within an allelic series) | 14 upbm affinity estimate (log intensity, higher = more binding, comparable within an allelic series) | 8.84 upbm affinity estimate (log intensity, higher = more binding, comparable within an allelic series) | 12.2 upbm affinity estimate (log intensity, higher = more binding, comparable within an allelic series) | 11.3 upbm affinity estimate (log intensity, higher = more binding, comparable within an allelic series) | 13.3 upbm affinity estimate (log intensity, higher = more binding, comparable within an allelic series) | 12.1 upbm affinity estimate (log intensity, higher = more binding, comparable within an allelic series) | 12.7 upbm affinity estimate (log intensity, higher = more binding, comparable within an allelic series) | 12.8 upbm affinity estimate (log intensity, higher = more binding, comparable within an allelic series)
CAATTATG |  |  |  | 13.8 upbm affinity estimate (log intensity, higher = more binding, comparable within an allelic series) | 11.3 upbm affinity estimate (log intensity, higher = more binding, comparable within an allelic series) | 9.97 upbm affinity estimate (log intensity, higher = more binding, comparable within an allelic series) | 13.1 upbm affinity estimate (log intensity, higher = more binding, comparable within an allelic series) | 12.5 upbm affinity estimate (log intensity, higher = more binding, comparable within an allelic series) | 11.7 upbm affinity estimate (log intensity, higher = more binding, comparable within an allelic series) | 11.4 upbm affinity estimate (log intensity, higher = more binding, comparable within an allelic series) |  | 13.9 upbm affinity estimate (log intensity, higher = more binding, comparable within an allelic series) |  | 12.3 upbm affinity estimate (log intensity, higher = more binding, comparable within an allelic series) |  | 13.5 upbm affinity estimate (log intensity, higher = more binding, comparable within an allelic series) | 11.7 upbm affinity estimate (log intensity, higher = more binding, comparable within an allelic series) |  | 
GGCAATTA | 11.9 upbm affinity estimate (log intensity, higher = more binding, comparable within an allelic series) | 10.5 upbm affinity estimate (log intensity, higher = more binding, comparable within an allelic series) | 11.7 upbm affinity estimate (log intensity, higher = more binding, comparable within an allelic series) | 13.6 upbm affinity estimate (log intensity, higher = more binding, comparable within an allelic series) |  | 9.93 upbm affinity estimate (log intensity, higher = more binding, comparable within an allelic series) | 12.9 upbm affinity estimate (log intensity, higher = more binding, comparable within an allelic series) | 13 upbm affinity estimate (log intensity, higher = more binding, comparable within an allelic series) | 11.4 upbm affinity estimate (log intensity, higher = more binding, comparable within an allelic series) | 11 upbm affinity estimate (log intensity, higher = more binding, comparable within an allelic series) | 13.7 upbm affinity estimate (log intensity, higher = more binding, comparable within an allelic series) | 13.9 upbm affinity estimate (log intensity, higher = more binding, comparable within an allelic series) | 8.77 upbm affinity estimate (log intensity, higher = more binding, comparable within an allelic series) | 12 upbm affinity estimate (log intensity, higher = more binding, comparable within an allelic series) | 11.4 upbm affinity estimate (log intensity, higher = more binding, comparable within an allelic series) |  | 12.2 upbm affinity estimate (log intensity, higher = more binding, comparable within an allelic series) | 13 upbm affinity estimate (log intensity, higher = more binding, comparable within an allelic series) | 12.8 upbm affinity estimate (log intensity, higher = more binding, comparable within an allelic series)

— PMC11006913
